These results are taken from PubChem BioAssay (NCI).

Test systems include SK-MEL-2 melanoma; EKVX NSCLC; SN12C renal; UO-31 renal; TK-10 renal; ACHN renal; CAKI-1 renal; A498 renal; CCRF-CEM leukemia; MOLT-4 leukemia.
Common to all, as to experiment: NCI-60 one-dose screen, 48 h (100 = growth as untreated, 0 = no growth, -100 = all killed)
Conditions in all cases: 10 µM unless noted

SMILES strings stand for the structures. About 83,000 compounds went through this panel and 20% of them were active in at least one assay; those are over-represented in the sample as a whole.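 Step 1: grow cells in 96-well plates. Step 2: add test compound at a single concentration. Step 3: incubate 48 h. Step 4: record percent growth.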 A number with no mark means an inactive call. Active and inactive are the calls of the source. The calls were made as follows: active = growth percent below 10; inactive = the rest.

As to `Clc1ccccc1-c1nc(Nc2nc3ccccc3s2)nc(C(Cl)(Cl)Cl)n1`, the growth in the assay with SK-MEL-2 melanoma is 85.9%; with EKVX NSCLC, 54%; with SN12C renal, 82.6%; in the assay on UO-31 renal, 14.3%; in the assay with TK-10 renal it was 84.1%; in the assay on ACHN renal, 6.55% (active). The growth is 20.9% with CAKI-1 renal, 58.3% with A498 renal, 92.5% in the assay with CCRF-CEM leukemia and 86.3% with MOLT-4 leukemia.
For the molecule `C=C1C(=O)O[C@H]2[C@H]1CC/C(Cn1cc(-c3ccc(OC)cc3)nn1)=C\CC[C@@]1(C)O[C@@H]21`, the growth was 61.9% with SK-MEL-2 melanoma; 85.4% with EKVX NSCLC; 0.315% (active) in the assay on SN12C renal; -86.2% (active) with UO-31 renal; -84.1% (active) in the assay on TK-10 renal; 6.78% (active) in the assay with ACHN renal. Further, the growth is -4.52% (active) in the assay with CAKI-1 renal, 31.7% in the assay on A498 renal, -32.6% (active) in the assay with CCRF-CEM leukemia and -32.9% (active) in the assay with MOLT-4 leukemia.
Consider `O=c1[nH]ncc(Br)c1Br`, for which the growth is 45.1% in the assay with SK-MEL-2 melanoma; 78.8% in the assay with EKVX NSCLC; 63.6% in the assay with SN12C renal; 52% in the assay on UO-31 renal; 65.8% in the assay on TK-10 renal; 87.3% with ACHN renal. Also, the growth was 86.4% in the assay on CAKI-1 renal, 108% with A498 renal, 27.6% in the assay with CCRF-CEM leukemia and 35.4% in the assay with MOLT-4 leukemia.
On to `COc1ccc(-c2cc(-c3cccs3)n(N=O)c(=O)c2C#N)cc1`, for which the growth is 105% in the assay with SK-MEL-2 melanoma; 115% in the assay on EKVX NSCLC; 95.8% with SN12C renal; 89.4% with UO-31 renal; 114% with TK-10 renal; 109% with ACHN renal. In addition, the growth was 102% in the assay on CAKI-1 renal, 87.7% with A498 renal, 58.1% with CCRF-CEM leukemia and 107% with MOLT-4 leukemia.
With `N=C(N)N=Nc1ccc(O)cc1`, the growth with SK-MEL-2 melanoma is 105% [100 µM]; with EKVX NSCLC, 96% [100 µM]; in the assay on SN12C renal it was 104% [100 µM]; in the assay with UO-31 renal it was 81.9% [100 µM]; in the assay with TK-10 renal it was 124% [100 µM]; with ACHN renal it was 20.8% [100 µM]. The growth in the assay with CAKI-1 renal was 53.4% [100 µM]; with A498 renal, 126% [100 µM]; in the assay with CCRF-CEM leukemia, 91.2% [100 µM]; in the assay with MOLT-4 leukemia, 88.4% [100 µM].
Regarding `Cc1nn(-c2ccc(Cl)cc2)c(=O)n1CCn1cnc2ccccc21`, the growth is 109% in the assay on SK-MEL-2 melanoma; 102% with EKVX NSCLC; 105% in the assay with SN12C renal; 90.8% with UO-31 renal; 108% in the assay on TK-10 renal; 109% in the assay on ACHN renal. Further, the growth in the assay with CAKI-1 renal is 95.8%; in the assay with A498 renal it was 95.6%; in the assay on CCRF-CEM leukemia, 106%; with MOLT-4 leukemia, 100%.
For `CC1(C)C(=O)/C(=C\c2ccccn2)C[C@]2(C)[C@H]3CC[C@@H]4[C@@H](C(=O)/C=C/c5ccccn5)CC[C@@]4(C)[C@]3(C)CC[C@@H]12`, the growth with SK-MEL-2 melanoma is -25.6% (active); in the assay with EKVX NSCLC, -16.4% (active); in the assay on SN12C renal, -4.12% (active); with UO-31 renal it was -99.6% (active); in the assay on TK-10 renal, -21.7% (active); in the assay on ACHN renal it was -89% (active). Besides, the growth in the assay with CAKI-1 renal was -20.3% (active); with A498 renal, -80.6% (active); with CCRF-CEM leukemia, 6.8% (active); in the assay with MOLT-4 leukemia it was 7.28% (active).
For `C=C(C)[C@@H]1CC[C@]2(C)CC[C@]3(C)[C@H](CC[C@@H]4[C@@]5(C)CCCNC(C)(C)[C@@H]5CC[C@]43C)[C@@H]12`, the growth in the assay with SK-MEL-2 melanoma is 119%; in the assay with EKVX NSCLC it was 103%; with SN12C renal, 82.1%; in the assay on UO-31 renal, 88.2%; in the assay on TK-10 renal it was 142%; in the assay with ACHN renal it was 95.5%. The growth with CAKI-1 renal is 75.3%; in the assay with A498 renal, 79.7%; in the assay on CCRF-CEM leukemia, 52%; in the assay with MOLT-4 leukemia, 46.6%.
`COc1cc2nc(Cl)nc(Nc3cccc(C(=O)/C=C/c4ccc(Br)cc4)c3)c2cc1OC`: the growth in the assay with SK-MEL-2 melanoma is 92.4%; in the assay on EKVX NSCLC, 81.3%; in the assay on SN12C renal it was 80.8%; in the assay on UO-31 renal it was 60.8%; in the assay on TK-10 renal, 172%; in the assay on ACHN renal, 78.3%. Further, the growth in the assay with CAKI-1 renal was 72.8%; with A498 renal it was 85.4%; in the assay with CCRF-CEM leukemia, 31.3%; with MOLT-4 leukemia it was 37.1%.
Consider `CCc1cccc(CC)c1NC(=O)c1sc2nc3c(cc2c1N)CCCC3`, for which the growth is 56.3% with SK-MEL-2 melanoma; 88.9% with EKVX NSCLC; 83.5% with SN12C renal; 57.7% in the assay with UO-31 renal; 90.5% with TK-10 renal; 71.8% with ACHN renal. Further, the growth in the assay with CAKI-1 renal was 64.6%; in the assay on A498 renal, 40.2%; in the assay with CCRF-CEM leukemia it was 60.7%; in the assay on MOLT-4 leukemia, 61.9%.
Consider `O=S(=O)(NCCNc1cc(-c2cn(-c3ccccc3)nc2-c2cccc(O)c2)ccn1)c1cccc(F)c1`, for which the growth in the assay with SK-MEL-2 melanoma is 53.1%; in the assay on EKVX NSCLC, 46.6%; with SN12C renal, 50.4%; in the assay with UO-31 renal it was 23.5%; with TK-10 renal, 56%; with ACHN renal, 36.3%. Besides, the growth was 44.3% in the assay on CAKI-1 renal, 57.4% with A498 renal, 18.7% in the assay on CCRF-CEM leukemia and 18.5% in the assay on MOLT-4 leukemia.
In the case of `COC1=C(Br)C(=O)C(OC)=C(Br)C1=O`, the growth is 119% with SK-MEL-2 melanoma; 105% with EKVX NSCLC; 95.2% in the assay on SN12C renal; 93.3% with UO-31 renal; 95.7% in the assay with TK-10 renal; 104% with ACHN renal. In addition, the growth is 98.9% in the assay on CAKI-1 renal, 128% in the assay with A498 renal, -12.3% (active) in the assay with CCRF-CEM leukemia and 26.4% in the assay on MOLT-4 leukemia.
Consider `Cc1cc(N=O)cc(C(C)(C)C)c1O`, for which the growth is 85.2% with SK-MEL-2 melanoma; 95.4% in the assay on EKVX NSCLC; 101% in the assay on SN12C renal; 92.3% in the assay with UO-31 renal; 94.1% in the assay on TK-10 renal; 108% in the assay with ACHN renal. The growth with CAKI-1 renal was 86.1%; in the assay with A498 renal, 74.3%; in the assay on CCRF-CEM leukemia, 82.5%; in the assay on MOLT-4 leukemia, 94.2%.
